In PubChem BioAssay (NCI):
This is part of a sample that, as a whole, favours compounds with a hit. Of some 83,000 tested, about 20% had one in any assay.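 How to read the values: 0–100, growth inhibition (40 = 60% inhibited); 0, no net growth; -100 to 0, cell death (-40 = 40% of starting cells died; -100 = all dead).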 Active and inactive are the calls of the source. Rule for the calls: active = growth percent below 10; inactive = the rest.

Assays:
Assay in all cases: NCI-60 one-dose screen, 48 h (100 = growth as untreated, 0 = no growth, -100 = all killed)
Settings in all cases: 10 µM unless noted
[1] = system: T-47D breast
[2] = system: BT-549 breast
[3] = system: MDA-MB-435 melanoma
[4] = system: SW-620 colon
[5] = system: MCF7 breast
[6] = system: HCT-116 colon
[7] = system: HCC-2998 colon
[8] = system: KM12 colon

Measured: growth

O=C(Nc1ccc(Cl)cc1)Nc1ccccc1CNc1nc(Nc2ccc(OCCN3CCCC3)cc2)ncc1Cl
inactive: [1] 105% | [2] 77.6% | [8] 11.3%
active: [3] -28.9% | [4] -14.9% | [5] -10.5% | [6] -28.7% | [7] -21.1%

Cc1nn2c(/C=C3/C(=O)Nc4cc(Cl)ccc43)c(-c3ccccc3)nc2s1
inactive: [2] 15.4% | [5] 21% | [7] 120% | [8] 78.7%
active: [1] -63% | [3] -14.8% | [4] -26.8% | [6] -79%

CCCCCc1c(C)[nH]c(/C=C2\N=C(c3ccc[nH]3)C=C2Oc2ccc(Cl)cc2)c1C
active: [1] -38.1% [100 µM] | [2] 0.41% [100 µM] | [3] -71.7% [100 µM] | [4] -31.7% [100 µM] | [5] -68.5% [100 µM] | [6] -89.8% [100 µM] | [7] -17% [100 µM] | [8] -75.5% [100 µM]

O=C(COc1ccc(/C=C2\Cc3ccccc3C2=O)cc1)c1ccc(Cl)cc1
inactive: [1] 102% | [2] 113% | [3] 95.4% | [4] 107% | [5] 97.1% | [6] 77.7% | [7] 82.2% | [8] 107%

COc1cc(/C=N/NC(=O)c2ccc(C(F)(F)F)nc2Nc2ccc(Cl)cc2C)ccc1O
inactive: [1] 33.7% | [2] 16% | [3] 39.2% | [4] 26.2% | [5] 27.8% | [6] 11.3% | [7] 42.8% | [8] 24.5%

Oc1ccccc1/C=N/N1CCCCCC1
inactive: [1] 102% | [2] 97.9% | [3] 99.9% | [4] 108% | [5] 83.8% | [6] 102% | [7] 95.8% | [8] 103%

C[C@H](C(=O)N[C@@H](Cc1ccc(-c2ccccc2)cc1)C(=O)NC1CC(C)(C)NC(C)(C)C1)c1ccc(-c2ccccc2)c(F)c1
active: [1] -37.2% | [2] -19.8% | [3] -90.1% | [4] -78.2% | [5] -50.9% | [6] -85.8% | [7] -83% | [8] -80%

Cc1nn(-c2ccccc2)c2nc(N)c(C3=NCCO3)nc12
inactive: [1] 77.5% | [2] 92.6% | [3] 101% | [4] 92.6% | [5] 83.6% | [6] 95.8% | [7] 101% | [8] 104%

CC(C)Sc1nc(Cl)c(C#N)c(-c2ccc(F)cc2)n1
inactive: [1] 98.1% | [2] 108% | [3] 101% | [4] 72.2% | [5] 96.4% | [6] 62% | [7] 112% | [8] 107%

CSc1nc(N)c2c(n1)N(C)C=NS2(=O)=O
inactive: [1] 97.2% | [2] 100% | [3] 111% | [4] 102% | [5] 102% | [6] 102% | [7] 107% | [8] 117%

CCN(Cc1cccc(S(=O)(=O)[O-])c1)c1ccc(C(=C2C=CC(=[N+](CC)Cc3cccc(S(=O)(=O)O)c3)C=C2)c2ccccc2S(=O)(=O)O)cc1
inactive: [1] 90.3% | [2] 104% | [3] 94.2% | [4] 103% | [5] 90.2% | [6] 95.1% | [7] 97.8% | [8] 94.4%

Cc1ccc(N/N=C(/C(=O)c2ccc(Cl)cc2)c2nc(C)cc(=O)[nH]2)cc1
inactive: [1] 88.3% | [2] 118% | [3] 123% | [4] 93.7% | [5] 91% | [6] 86.9% | [7] 116% | [8] 115%

Cc1csc(C#Cc2cncc(O)c2)n1
inactive: [1] 98.3% | [2] 113% | [3] 96.8% | [4] 113% | [5] 97.8% | [6] 103% | [7] 107% | [8] 125%

COc1cc(-c2n[nH]nc2-c2ccccn2)cc(OC)c1OC
inactive: [1] 87.2% | [2] 117% | [3] 106% | [4] 106% | [5] 96.2% | [6] 104% | [7] 105% | [8] 102%

Cc1ccc(OCC(=O)Nc2ccc(Oc3ccccc3)cc2)c([N+](=O)[O-])n1
inactive: [1] 23.4% | [2] 98.5% | [3] 96.7% | [4] 96.8% | [5] 58.3% | [6] 69.8% | [7] 81.1% | [8] 93.8%

CC(=O)c1nn(-c2ccccc2)c(=Nc2ccccc2)cc1C
inactive: [1] 88.2% | [2] 99% | [3] 112% | [4] 104% | [5] 93.4% | [6] 98.2% | [7] 100% | [8] 99%

COc1cc(/C=N/NC(=O)c2ccc(C(F)(F)F)nc2Nc2cc(Cl)ccc2C)cc(OC)c1OC
inactive: [1] 84.7% | [2] 99.6% | [3] 97.7% | [4] 97% | [5] 104% | [6] 99% | [7] 104% | [8] 108%

COc1c(O)cc2c(c1CC=C(C)C)OC(=O)c1c(cc(O)c(CC=C(C)C)c1O)O2
inactive: [1] 49.3% | [2] 78.2% | [3] 60.3% | [4] 27.3% | [5] 10.6% | [6] 26.8% | [7] 24.5%
active: [8] 7.76%

Cc1ccc(/C=C/C(=O)c2ccc(F)cc2)s1
inactive: [1] 62.9% | [2] 76.7% | [3] 52.1% | [4] 30.4% | [5] 35.9% | [6] 25.8% | [7] 88% | [8] 67.3%

CCN(CC)c1ccc(C(=C2C=CC(=[N+](CC)Cc3cccc(S(=O)(=O)O)c3)C=C2)c2ccc(N(CC)Cc3cccc(S(=O)(=O)O)c3)cc2)cc1
inactive: [2] 46.6% | [3] 41.5% | [4] 22.9% | [5] 52.1% | [7] 21%
active: [1] 8.92% | [6] 3.12% | [8] 3.78%

Nc1ccc(Oc2c(F)c(F)c(Oc3ccc(N)cc3)c(F)c2F)cc1
inactive: [1] 91.8% | [2] 108% | [3] 104% | [4] 102% | [5] 129% | [6] 81.5% | [7] 73.1% | [8] 110%

COc1cnc2c(c1)C(=O)c1c-2n(CCCNC(C)C)c(=O)c2cc(F)ccc12
active: [1] -11.5% | [2] -17.9% | [3] -6.52% | [4] -8.49% | [5] -3% | [6] -76.5% | [7] -49.8% | [8] -17.7%

Cc1sc2nc(NCc3ccccc3)[nH]c(=O)c2c1C
inactive: [1] 31.6% | [2] 53.9% | [4] 26% | [5] 31% | [6] 24.5% | [7] 87.7% | [8] 36.2%
active: [3] -31%

Nc1nc(Nc2ccccc2SSc2ccccc2Nc2nc(N)nc(-c3ccc(I)cc3)n2)nc(-c2ccc(I)cc2)n1
inactive: [1] 67.1% | [2] 70.8% | [3] 86.7% | [4] 94.3% | [5] 76% | [6] 50.1% | [7] 105% | [8] 37.2%

NC(=O)NS(=O)(=O)c1ccc(N2N=C(C(F)(F)F)CC2c2cc(C(F)(F)F)cc(C(F)(F)F)c2)cc1 (stereo not given)
inactive: [1] 72.4% | [2] 98% | [3] 40% | [4] 82.6% | [5] 49.7% | [6] 55.9% | [7] 88.2% | [8] 71%

CCN(CC)c1ccc(/C=C/C(=O)c2cccc(NS(C)(=O)=O)c2)cc1
inactive: [1] 44.3% | [2] 58.3% | [3] 22.7% | [4] 22.1% | [5] 22.8% | [6] 25.8% | [7] 23.2% | [8] 17.1%

COc1cc(/C(Cl)=C/C=C/C(=O)c2c(C)[n+]([O-])c3ccc(Cl)cc3[n+]2[O-])cc(OC)c1OC
inactive: [1] 22.3% | [2] 36.5% | [7] 83.2% | [8] 33%
active: [3] 6.9% | [4] 1.65% | [5] 0.61% | [6] 2.9%

O=Cc1ncc(-c2ccc(C(F)(F)F)cc2)c(NC2CCCCCC2)n1
active: [1] -19% [100 µM] | [2] -93.4% [100 µM] | [3] -88.1% [100 µM] | [4] -44.4% [100 µM] | [5] -86.3% [100 µM] | [6] -94.3% [100 µM] | [7] -74.4% [100 µM] | [8] -87.6% [100 µM]

CC(NNC(=S)N1CCCCCC1)c1ccc2ccccc2n1 (stereo not given)
inactive: [1] 29.8% | [2] 66.6% | [3] 40.6% | [4] 36% | [5] 16.5% | [6] 26.5% | [7] 36.6% | [8] 34.9%

COc1cc(/C=C/C(=O)C(C(=O)/C=C/c2ccc(OC(=O)CCNC34CC5CC(CC(C5)C3)C4)c(OC)c2)C(=O)CCNC23CC4CC(CC(C4)C2)C3)ccc1OC(=O)CCNC12CC3CC(CC(C3)C1)C2 (stereo not given)
inactive: [1] 41.6% | [5] 14.4%
active: [2] -24.2% | [3] -29.9% | [4] -22.7% | [6] -48.8% | [7] -48% | [8] -5.8%
